The full list was thinned out, with hits kept by preference.
HT1080 IDH1KD tx = HT-1080 IDH1 knockdown cell toxicity (counter line); AID 686971; 360,000 compounds, 2% hits; Potency, µM (highest dose often 46.1 µM), for inactives: top-dose activity, negative = toxicity, hits mostly cytotoxic; HT-1080 IDH1 knockdown viability, ATP luminescence, 48 h;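 further: potency means the concentration at half of the fitted maximal effect; 0% = DMSO wells and -100% = cell-free medium wells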
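In this qHTS, HT-1080 cells depleted of IDH1 are exposed for 48 h at 37 °C to compound titrations. Toxicity is scored from CellTiter-Glo luminescence, with DMSO as full viability and medium alone as none.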
IL-1B inflam inh = inhibitors of inflammasome signaling (IL-1 beta secretion); THP-1 LPS/ATP IL-1B secretion, AlphaLISA, 16 h; hits give low values; activity change, % at 57.5 µM; 360,000 compounds, 4.7% hits; in the data active means activity change below about -50%; inconclusive means mostly about -30% to -49%
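THP-1 cells pretreated 1 hr with compounds (up to 57.5 uM final), then stimulated with LPS (250 ng/mL final) plus ATP (1.25 mM final); secreted IL-1B measured by AlphaLISA after 16 hr, decreased signal indicating inhibition.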
12-LOX inh = blocks human arachidonate 12S-lipoxygenase. P18054. purified 12hLO, xylenol orange hydroperoxide absorbance. Potency, µM (top dose mostly 108 µM), for the others: at the top dose activity change, negative = inhibition, usual class: inhibitors. 580,000 compounds, 1.1% hits. AID 1671190; further: potency means the concentration at half of the fitted maximal effect
Target sequence (P18054 whole entry, looked up): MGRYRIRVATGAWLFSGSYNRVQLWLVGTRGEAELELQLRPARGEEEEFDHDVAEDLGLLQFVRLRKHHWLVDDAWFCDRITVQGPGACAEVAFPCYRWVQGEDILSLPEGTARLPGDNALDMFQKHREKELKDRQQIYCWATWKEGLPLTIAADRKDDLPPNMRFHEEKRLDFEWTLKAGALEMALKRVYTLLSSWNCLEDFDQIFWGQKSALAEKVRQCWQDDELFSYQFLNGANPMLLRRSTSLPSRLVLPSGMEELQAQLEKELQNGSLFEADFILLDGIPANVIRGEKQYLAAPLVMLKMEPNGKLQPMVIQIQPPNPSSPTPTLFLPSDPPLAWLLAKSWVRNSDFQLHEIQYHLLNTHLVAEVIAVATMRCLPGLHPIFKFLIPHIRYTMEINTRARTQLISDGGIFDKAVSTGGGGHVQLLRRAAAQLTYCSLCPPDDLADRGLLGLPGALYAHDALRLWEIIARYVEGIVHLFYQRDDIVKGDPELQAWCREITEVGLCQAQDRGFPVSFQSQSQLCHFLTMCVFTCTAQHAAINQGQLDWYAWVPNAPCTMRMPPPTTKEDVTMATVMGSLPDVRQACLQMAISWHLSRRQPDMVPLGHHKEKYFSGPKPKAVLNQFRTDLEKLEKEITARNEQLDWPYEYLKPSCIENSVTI
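Purified human 12hLO (150 nM final) in 25 mM Hepes, 0.01% Triton X-100, pH 7.0 was preincubated 15 min at room temperature with compound. Then 40 uM arachidonic acid was added, 30 min. Hydroperoxide was read by Fe-XO absorbance ratio 573/405 nm.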
HT1080-NT tox = kills 2HG-producing HT-1080-NT fibrosarcoma cells; 360,000 compounds, 1.6% hits; HT-1080-NT fibrosarcoma viability, CellTiter-Glo ATP luminescence, 48 h; AID 686970; Potency, µM (series often up to 46.1 µM), inactives show at the highest dose activity, negative = less viability, actives largely listed as cytotoxic;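 further: NT is the 2HG producing partner of a matched IDH1 knockdown line; potency means the concentration at half of the fitted maximal effect; 0% = DMSO-treated cells and -100% = media-only wells without cells; nearly all actives have a fitted effect of over 55% in size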
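750 cells/well, RPMI + 5% FBS; 2 h settle, compound pin-transfer, 48 h at 37 degrees C. CellTiter-Glo 10 min RT, luminescence. Normalized to DMSO and media-only wells.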
TDP1 cell CPT = growth inhibition of DT40 Tdp1-/-;hTDP1 cells with camptothecin (screen for TDP1 inhibitors); Potency, µM (top dose mostly 46.2 µM), without a hit: at the top dose activity change, negative = growth inhibition, most hits filed as inhibitors; 420,000 compounds, 12% hits; AID 686979; chicken DT40 Tdp1-/-;hTDP1 cells + 20 nM CPT, ATP luminescence, 48 h; further: potency means the concentration at half of the fitted maximal effect; nearly all actives have a fitted effect of over 55% in size
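Cell growth measured by CellTiter-Glo luminescence after a minimum 48 h, 37 C compound exposure with 20 nM CPT in Tdp1-knockout DT40 cells stably expressing hTDP1, seeded 400/well; qHTS titration format.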
TDP1 cell noCPT = qHTS for Inhibitors of human tyrosyl-DNA phosphodiesterase 1 (TDP1): qHTS in cells in absence of CPT. DT40 Tdp1-/- hTDP1 cells, no CPT, ATP luminescence, 48 h. 420,000 compounds, 15% hits. Potency, µM (doses to about 46.2 µM), without a hit: at the top dose activity change, negative = growth inhibition, usual class: inhibitors; further: potency means the concentration at half of the fitted maximal effect; nearly all actives have a fitted effect of over 55% in size
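Chicken DT40 Tdp1-/- cells stably complemented with human TDP1 were seeded at 400 cells/well with DMSO in place of 20 nM camptothecin. After compound pinning, cells grew at least 48 hr at 37 °C; viability read by CellTiter-Glo luminescence.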
Starred values were filed as active, the others as inactive; ? = inconclusive; . = not tested or not shown; [ ] = remark or other dose. Unless noted, the call rests on the fitted dose curve; in most records, active means well fitted curve in the direction sought with a large enough effect; inconclusive means small, poorly fitted or top-dose-only effect, or another doubt; inactive means no such curve, though single readings can be large; an effect the other way counts as inactive or inconclusive. Unless noted, on the % scale 0 is the no-effect control and ±100 the full control effect.

SMILES | HT1080 IDH1KD tx | IL-1B inflam inh | 12-LOX inh | HT1080-NT tox | TDP1 cell CPT | TDP1 cell noCPT
COc1cccc(C(=O)c2c[nH]c(C(=O)NCc3cccs3)c2)c1 | 6.9% | -62.1* | 0.0% | -4.2% | -1.6% | -22.1%
NC(=O)NC(=O)CCN1CCOC(c2cccc(Br)c2)C1 (stereo not drawn) | . | . | 10.7% | . | . | .
COc1ccc(-c2csc(=NCCO)n2-c2ccccc2)cc1 | -14.0% | -74.2* | ? | -23.6% | ? | 18.4µM*
COc1ccc(C=NNC(=S)NN=Cc2ccc(OC)c(OC)c2)cc1OC | -17.5% | -17.3 | ? | -20.3% | 7.31µM* | 11.6µM*
O=C(Nc1ccccc1)C1=C[C@H](c2csc3ccccc23)C[C@H](OCc2ccc(CO)cc2)O1 | -18.3% | ? | 0.6% | -3.3% | 16.4µM* | 16.4µM*
CCCOc1ccc(C(=O)Nc2nc(C)c(Cc3ccc4c(c3)OCO4)s2)cc1 | ? | 20.0 | ? | -14.0% | ? | 7.31µM*
COCCC1(C(=O)O)CCCN(Cc2ccc3c(c2)CC(C)(C)O3)C1 (stereo not drawn) | . | . | -19.6% | . | . | .
O=C(O)C1CC2(CCN(C(=O)CCCn3ccnc3)CC2)CN1 (stereo not drawn) | . | . | 17.3% | . | . | .
O=C(Cn1cc(C(F)(F)F)ccc1=O)Nc1cc(C(F)(F)F)ccc1Cl | . | . | -20.0% | . | . | .
O=C(c1ccccc1)N1CCN(Cc2nnnn2C2CC2)CC1 | . | . | 8.2% | . | . | .
CCS(=O)(=O)N1N=C(c2ccccc2)CC1c1ccc2nccnc2c1 (stereo not drawn) | 1.1% | -2.9 | 12.8% | 8.6% | ? | 10.3µM*
CC1(C)CN(C(=O)Cn2cc(C(F)(F)F)ccc2=O)C[C@]1(C)O | . | . | 26.0% | . | . | .
C=CCSc1nc2ccccc2n1C(=O)/C=C/c1cc(OC)c(OC)c(OC)c1 | 2.24µM* | -104.1* | 3.7% | 5.01µM* | 2.31µM* | 2.06µM*
CCc1ccc2[nH]c(=O)c(CN(Cc3cccs3)Cc3nnnn3Cc3ccccc3)cc2c1 | . | . | . | . | ? | 12.6µM*
Cc1ccc(S(=O)(=O)c2nc(-c3ccccc3Cl)oc2N2CCCCCC2)cc1 | . | . | -17.8% | . | 23.1µM* | 18.4µM*
Cc1cc(C)c2c(=O)cc(C(=O)Nc3cccnc3)oc2c1 | . | . | 12.4% | . | . | .
CCCCCCCCCC(=O)NNC(=O)c1c(O)c2ccccc2n(CC)c1=O | -15.9% | 16.8 | 3.6% | -1.2% | ? | 8.2µM*
CCOC(=O)C(NCCCCl)c1ccccc1 (stereo not drawn) | 21.6% | 18.3 | ? | 17.9% | 13.1% | 4.2%
CCOC(=O)C1(CCOc2ccccc2)CCN(Cc2ccc(CO)o2)CC1 | -18.6% | -16.8 | 8.2% | -1.8% | 8.2µM* | 2.31µM*
CC(C)Cn1cc(NC(=O)N2CCN(c3ccc(F)cc3)CC2)c2ccccc2c1=O | . | . | 3.2% | . | 14.6µM* | 18.4µM*
COc1cc(CNc2ccc(N3CCOCC3)c(C(=O)O)c2)cc(Cl)c1OC | . | . | -71.2% | . | . | .
COc1cc(/C=N/NC(=O)c2sc3nc(C)cc(C)c3c2N)ccc1O | ? | -88.7* | 133.8% | ? | ? | 3.26µM*
CNCCO | . | . | -3.4% | . | . | .
C/C(=N\NC(=S)Nc1ccccc1)C1Cc2ccccc2C(=O)O1 (stereo not drawn) | 5.5% | 33.0 | ? | 17.1% | ? | ?
FC(F)(F)c1cc(CO[C@H]2CCCN[C@H]2c2ccccc2)cc(C(F)(F)F)c1 | . | . | 6.9% | . | 10.6µM* | 13.3µM*
SMILES | HT1080 IDH1KD tx | IL-1B inflam inh | 12-LOX inh | HT1080-NT tox | TDP1 cell CPT | TDP1 cell noCPT
Fc1ccc(F)c(NC(=S)NCCc2ccccc2)c1 | -17.8% | -65.7* | -29.1% | ? | 16.4µM* | 16.4µM*
CN(C)CCCN(C(=O)/C=C/c1cccs1)c1nc2c(F)cccc2s1 | ? | -105.4* | -23.9% | ? | 20.6µM* | 20.6µM*
Cc1cc(C(=O)Cn2c(=O)c3c(ncn3CCC(C)C)n(Cc3ccccc3)c2=O)c(C)n1C | . | . | -12.2% | . | . | .
COc1cc(/C=N/NC(=S)N/N=C/c2cc(OC)c(OC)c(OC)c2)cc(OC)c1OC | -0.9% | 10.0 | 1.5% | -5.2% | 4.11µM* | 3.66µM*
COc1cc(/C=C/C(=O)OCC(=O)OC2CC(C)CCC2C(C)C)cc(OC)c1OC (stereo not drawn) | . | . | 34.2% | . | . | .
COc1ccc(C(NC(=O)C2CCCC2)c2nccc3cc(OC)c(OC)cc23)cc1OC (stereo not drawn) | . | . | -28.1% | . | . | .
CCn1c(=O)c(C(=O)NNC(=O)c2ccccc2Cl)c(O)c2ccccc21 | -21.9% | 99.2 | 26.7% | ? | ? | ?
Cn1c(-c2ccc(F)cc2)cc2ccccc21 | . | . | 54.9% | . | . | .
CNC(=O)OCc1nc(SSC(C)(C)C)n(C)c1COC(=O)NC | 18.4µM* | -100.0* | 5.3% | ? | 2.06µM* | 2.06µM*
COC(=O)c1cc(NC(=O)c2ccccc2OC(F)F)c(F)cc1F | . | . | 5.1% | . | . | .
N#C/C(=C(/O)CCl)c1nc(-c2ccccc2)cs1 | -29.8% | -56.6* | ? | -27.7% | 13µM* | 14.6µM*
COc1ccc(/C=N/NC(=O)c2c(C)nc3ccc(Br)cn23)cc1OC | 4.61µM* | 45.9 | 241.3% | ? | 8.2µM* | 7.31µM*
COc1cccc(C(=O)c2oc3cc(NC(C)=O)ccc3c2C)c1 | . | . | -59.0% | . | . | .
O=C(NCCc1ccccc1)c1ccc2c(c1)S(=O)(=O)c1ccccc1C2=O | -25.8% | -7.0 | -4.6% | -10.6% | ? | 13µM*
O=C(N/N=C/c1cc(Br)cs1)c1c[nH]c2ccccc12 | 0.3% | 0.0 | 8.6% | 0.5% | ? | ?
Cc1cccc2sc(NC(=O)C3CC3)nc12 | 3.7% | 6.3 | 7.1% | 4.7% | 3.2% | -1.0%
Cc1nc(SC2CC(=O)N(c3ccccc3)C2=O)n[nH]1 (stereo not drawn) | 12.3% | -23.2 | 1.4% | 17.3% | 1.46µM* | 5.17µM*
CCO[C@@H]1OC(C(=O)N2CCN(Cc3ccc4c(c3)OCO4)CC2)=C[C@H](C2CC2)[C@H]1CCCO | 4.2% | -3.6 | -27.1% | -2.5% | ? | ?
CCCCNC(=O)N1CCN(c2ccnc3cc(Cl)ccc23)CC1 | 3.2% | -22.3 | . | -2.5% | 20.6µM* | 13µM*
CCc1cc(=O)[nH]c(SCc2nc(-c3cccc(Cl)c3)no2)n1 | . | . | -6.3% | . | 18.4µM* | 16.4µM*
COc1ccccc1Nc1nc(-c2sc(N)nc2C)cs1 | -13.0% | -12.1 | ? | -9.8% | -15.0% | ?

Compound activity from PubChem BioAssay.
